# High-throughput results as filed in PubChem.
# An excerpt weighted towards active compounds, which were near 1.5% of everything screened.
# MKP-1 inh: blocks human MKP-1 phosphatase activity. P28562. inhibition, %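 (compounds tested at a single concentration somewhere between 10 and 100 µM)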. 0.15% of 65,000 active. recombinant MKP-1, OMFP hydrolysis fluorescence;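 active = inhibition above about 50%, limit read from the data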
# Target sequence (P28562 whole entry, looked up): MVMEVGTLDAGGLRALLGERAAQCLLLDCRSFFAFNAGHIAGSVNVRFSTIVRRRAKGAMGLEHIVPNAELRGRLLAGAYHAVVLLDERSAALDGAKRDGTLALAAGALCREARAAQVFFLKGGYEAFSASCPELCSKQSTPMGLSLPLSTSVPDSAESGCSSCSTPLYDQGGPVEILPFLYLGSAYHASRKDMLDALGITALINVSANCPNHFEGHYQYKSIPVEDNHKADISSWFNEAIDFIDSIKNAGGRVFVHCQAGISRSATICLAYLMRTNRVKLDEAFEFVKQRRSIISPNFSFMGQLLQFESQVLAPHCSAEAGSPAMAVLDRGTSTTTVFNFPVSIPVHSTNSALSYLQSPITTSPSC
# SKBR3 24h inh: SK-BR-3 proliferation inhibitors; SK-BR-3 viability, CellTiter-Glo ATP luminescence, 24 h; stronger effect = lower value; viability, % at 10 µM; 0.47% of 41,000 active;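 active = viability at or below the median of all test compounds minus 3 SD, in both replicates if run twice, cut at about 45% in these data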
# Hsp90 block: displaces geldanamycin probe from tumor Hsp90; P07900; NCI-N417 lysate Hsp90, Cy3B-geldanamycin FP displacement; inhibition, % at 30 µM; 0.35% of 64,000 active;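 active = inhibition above 50%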
# Cdc25B inh: inhibitors of human Cdc25B phosphatase. inhibition, %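 (compounds tested at 10 µM final in the well)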. recombinant Cdc25B, OMFP fluorescence Ex485/Em525. P30305. 0.1% of 65,000 active. AID 368; in the data active = inhibition above about 50%
# HER2 expr 66K: lowers expression of human Her2 kinase. SKBR-3 HER2 protein level, AlphaScreen, 18-24 h; stronger effect = lower value. HER2 level % of control, % at 10 µM. 0.69% of 65,000 active. AID 645;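 active = HER2 level under 5% of the carrier-only control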;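 also: lower value means stronger loss of Her2 protein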
# Redox 05 DTT: generates H2O2 by redox cycling in 0.5 mM DTT; shares compounds with Cdc25B inh; cell-free redox cycling H2O2 generation; EC50, µM; 50% of 30 active; AID 682; in the data active = EC50 below about 30 µM
# Redox 1 DTT: counter-screen for Cdc25B probes: redox cycling H2O2 in 1 mM DTT; shares compounds with Cdc25B inh; EC50, µM; cell-free redox cycling H2O2 generation; 30 tested, under 10 active; in the data active = EC50 below about 50 µM
# Redox cycler: redox cycling H2O2 generation, MKP probe counter-screen | DTT, phenol red/HRP | AID 672 | shares compounds with MKP-1 inh | EC50, µM | 60 tested, under 10 active; call rule not given here
# A number is an active result; n = inactive; x = no result shown.
SMILES,MKP-1 inh,SKBR3 24h inh,Hsp90 block,Cdc25B inh,HER2 expr 66K,others
C[C@H]1CCC[C@@H](O)CCC/C=C/c2cc(O)cc(O)c2C(=O)O1,n,n,x,n,-14.0,
CCCCNC(=O)c1c(N)n(CCCOC)c2nc3ccccc3nc12,n,n,n,n,n,Redox cycler=n
NC(Cn1oc(=O)[nH]c1=O)C(=O)O (stereo unspecified),x,x,n,x,x,
NC1CC1c1ccccc1 (stereo unspecified),x,x,n,x,x,
COc1ccc(C2=NCC(=O)N(CC(=O)NCc3ccco3)c3sc4c(c32)CCCC4)cc1OC,n,n,n,56.3,n,
C=CCn1c(O)c(C(CC)=NCc2cc(OC)cc(OC)c2)c(=O)[nH]c1=O,n,34.3,n,n,n,
C=CCN1C[C@@H](C)N([C@H](c2ccc(C(=O)N(CC)CC)cc2)c2cccc(OC)c2)C[C@@H]1C,x,x,n,x,x,
C[C@H]1CCC/C=C/C2C[C@H](O)CC2[C@H](O)/C=C/C(=O)O1 (stereo partly specified),n,n,n,n,n,
CN(N=O)c1cc(O)ccc1O,x,x,98.5,x,x,
C=CCn1c(O)c(C(CC)=Nc2ccccc2NC(C)=O)c(=O)[nH]c1=O,n,n,n,n,n,
NC1CCc2cc(O)c(O)cc2C1 (stereo unspecified),x,x,52.9,x,x,
CC(=O)OCC1=C(C(=O)[O-])N2C(=O)[C@@H](NC(=O)CCC[C@@H](N)C(=O)[O-])[C@H]2SC1.[Zn+2],x,x,n,x,x,
C=C(C)[C@H]1Cc2c(ccc3c2O[C@@H]2COc4cc(OC)c(OC)cc4[C@@H]2C3=O)O1,x,x,n,x,x,
O=C(c1sc2ccccc2c1Cl)N1CCC2(CC1)OCCO2,n,n,n,n,n,
C=CCn1c(O)c(C(CC)=NCCCO)c(=O)[nH]c1=O,n,44.1,n,n,n,
Nc1c(C(=O)NC2CCCC2)c2nc3ccccc3nc2n1CC1CCCO1 (stereo unspecified),n,n,n,n,-28.5,
CCn1nc(-c2ccccc2)nc2c(=O)n(C)c(=O)nc1-2,97.8,38.0,88.6,100.9,-14.1,Redox 05 DTT=0.731;Redox 1 DTT=1.6;Redox cycler=13.8
Oc1ccc2c3c1O[C@H]1[C@@H](O)CC[C@@]4(O)C(C2)N(CC2CCC2)CCC314 (stereo partly specified),x,x,n,x,x,
C[C@H]1CCC[C@H](O)CCCCCc2cc(O)cc(O)c2C(=O)O1,n,x,87.3,n,-10.4,
Nc1ncnc2c1ncn2[C@@H]1O[C@H](COP(=O)(O)CP(=O)(O)OP(=O)(O)O)[C@H](O)C1O (stereo partly specified),x,x,n,x,x,
CCCCN1C(=O)NC(=O)C2(Cc3c(nc4c(C)cccn4c3=O)N3CCc4ccccc4C32)C1=O (stereo unspecified),n,n,n,n,1.2,
Nc1c(C(=O)OCC2CCCO2)c2nc3ccccc3nc2n1Cc1cccs1 (stereo unspecified),n,x,n,n,n,
Cc1c(C(=O)N2CCC3(CC2)OCCO3)sc2ncnc(N3CCN(c4ccccn4)CC3)c12,n,38.5,n,n,n,
Cc1nc(-c2ccc(-c3ccc(C(=O)N4CCc5cc6c(cc54)C4(CCN(C)CC4)CO6)cc3)c(C)c2)no1,x,x,n,x,x,
Clc1ccc(COC(Cn2ccnc2)c2ccc(Cl)cc2Cl)cc1 (stereo unspecified),n,n,n,n,-15.3,
CCCCn1c(O)c(C(CC)=NCc2ccc3c(c2)OCO3)c(=O)[nH]c1=O,n,n,n,n,n,
C=CCN(CC=C)Cc1c[nH]c2ccccc12,n,26.6,n,n,n,
CS(=N)(=O)CC[C@H](N)C(=O)O (stereo partly specified),x,x,n,x,x,
